{"source": "PubChem BioAssay (NCATS)", "note": "Calls of active or inactive are those of the source. The call rests on the fitted dose curve; in most records, active means well fitted curve in the direction sought with a large enough effect; inactive means no such curve, though single readings can be large or run the other way."}
{"target": "Alpha-galactosidase A (Homo sapiens) (UniProt P06280)", "sequence (P06280 whole entry, looked up)": "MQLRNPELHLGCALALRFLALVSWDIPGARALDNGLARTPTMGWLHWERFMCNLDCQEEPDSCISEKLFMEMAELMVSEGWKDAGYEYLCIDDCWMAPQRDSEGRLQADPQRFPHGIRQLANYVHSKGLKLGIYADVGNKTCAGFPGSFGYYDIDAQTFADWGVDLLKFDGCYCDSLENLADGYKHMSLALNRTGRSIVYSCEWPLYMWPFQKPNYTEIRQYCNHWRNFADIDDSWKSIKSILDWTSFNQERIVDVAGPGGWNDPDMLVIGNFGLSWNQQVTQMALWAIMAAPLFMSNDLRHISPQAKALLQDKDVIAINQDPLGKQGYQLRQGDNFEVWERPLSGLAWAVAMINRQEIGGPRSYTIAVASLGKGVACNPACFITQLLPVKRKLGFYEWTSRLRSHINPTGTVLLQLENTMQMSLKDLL", "assay": "Counterscreen for Glucocerebrosidase Inhibitors: qHTS Assay for Human alpha-Galactosidase at pH 4.5 (AID 992)", "conditions": "purified enzyme, fluorogenic substrate; series mostly up to 76.9 µM", "excerpt": "NIH Chemical Genomics Center [NCGC]\nNIH Molecular Libraries Screening Centers Network [MLSCN]\nPI Name: Zheng, Wei [NIH]\nAlpha-galactosidase is a homodimeric glycoprotein that hydrolyzes the terminal alpha-galactosyl moieties from glycolipids and glycoproteins. Deficiency of this enzyme results in Fabry Disease with progressive accumulation of globotriaosylceramide and other glycosphingolipids in vascular endothelial cells that causes renal failure, myocardial infarction and stroke, and premature death in patients. It has reported that the improper folding and trafficking of alpha-galactosidase resulted from the genetic mutations may account for a significant numbers of Fabry patients. […] We optimized this alpha-galactosidase assay in 1536-well plate format for identifying the novel small molecule inhibitors with the structures other than the sugar analogs in order to develop the new pharmacological chaperones.\nNCGC Assay Protocol Summary:\nThis is a fluorogenic enzyme assay with 4-Methylumbelliferyl alpha-D-galactopyranoside as the substrate and human […] as the enzyme preparation. Upon the hydrolysis of this fluorogenic substrate, the resulting product, […]. 4-Methyllumbelliferone, can be excited at 365 nm and emits at 440 nm which can be detected by a standard fluorescence plate reader. Data were normalized to the controls for basal activity (without enzyme) and 100% activity (with enzyme). In the AC50 values were determined from concentration-response data modeled with the standard Hill equation.\nAssay buffer: 50 mM citric acid, 0.005% Tween-20, pH 4.5. (pH 4.5 is an optimal condition for this enzyme assay)\n1536-well assay protocol for the human alpha-galactosidase:\n(1) Add 2 ul/well of enzyme (2 nM final)\n(2) Add 23 nL compounds in DMSO solution. The final titration was 0.7 nM to 77 uM.\n(3) Add 1 ul of substrate (80 uM final)\n(4) Incubate at room temperature for 20 min.\n(5) Add 2 ul stop solution (1M NaOH and 1M Glycine mixture, pH 10)\n(6) Detect the assay plate in a ViewLux plate reader (PerkinElmer) with Ex=365 nm and Em=440nm.\nKeywords: Alpha-galactosidase, Fabry Disease, pharmacological chaperone, chaperone therapy, high throughput screening, alpha-galactosidase inhibitor, MLSMR, MLSCN, NIH Roadmap, qHTS and NCGC"}
{"smiles": "CN1CCN(CCCN2c3ccccc3Sc3ccc(Cl)cc32)CC1", "outcome": "inactive"}
{"smiles": "CC(C)C(=O)Nc1ccc([N+](=O)[O-])c(C(F)(F)F)c1", "outcome": "inactive"}
{"smiles": "CN1C(C(=O)Nc2ccccn2)=C(O)c2ccccc2S1(=O)=O", "outcome": "inactive"}
{"smiles": "Cc1cc(C(C)(C)C)c(O)c(C)c1CC1=NCCN1", "outcome": "inactive"}
{"smiles": "O=C1N(c2ccccc2)c2ccccc2C1(Cc1ccncc1)Cc1ccncc1", "outcome": "inactive"}
{"smiles": "NC(=O)OCC(COC(N)=O)c1ccccc1", "outcome": "inactive"}
{"smiles": "O=c1c(O)c(-c2ccc(O)c(O)c2)oc2cc(O)cc(O)c12", "outcome": "inactive"}
{"smiles": "Fc1ccc([C@@H]2CCNC[C@H]2COc2ccc3c(c2)OCO3)cc1", "outcome": "inactive"}
{"smiles": "NCCc1cnc[nH]1", "outcome": "inactive"}
{"smiles": "Nc1nnc(-c2cccc(Cl)c2Cl)c(N)n1", "outcome": "inactive"}
{"smiles": "Cn1ccc2cc3c(cc21)CCN3C(=O)Nc1cccnc1", "outcome": "inactive"}
{"smiles": "OCCN1CCN(CCCN2c3ccccc3Sc3ccc(C(F)(F)F)cc32)CC1", "outcome": "inactive"}
{"smiles": "O=c1c(-c2ccc(O)cc2)coc2cc(O)cc(O)c12", "outcome": "inactive"}
{"smiles": "C[C@](N)(Cc1ccc(O)c(O)c1)C(=O)O", "outcome": "inactive"}
{"smiles": "O=c1[nH]cc(F)c(=O)[nH]1", "outcome": "inactive"}
{"smiles": "Nc1nc2c(ncn2COC(CO)CO)c(=O)[nH]1", "outcome": "inactive"}
{"smiles": "Cn1c(=O)c2c(ncn2C)n(C)c1=O", "outcome": "inactive"}
{"smiles": "CCc1cccc2c3c([nH]c12)C(CC)(CC(=O)O)OCC3", "note": "(stereo not given)", "outcome": "inactive"}
{"smiles": "CCOC(=O)Nc1ccc(NCc2ccc(F)cc2)nc1N", "outcome": "inactive"}
{"smiles": "Nc1ccn([C@H]2CC[C@@H](CO)O2)c(=O)n1", "outcome": "inactive"}
{"smiles": "Cc1cnc(C(=O)NCCc2ccc(S(=O)(=O)NC(=O)NC3CCCCC3)cc2)cn1", "outcome": "inactive"}
{"smiles": "Cn1cnc2c1c(=O)[nH]c(=O)n2C", "outcome": "inactive"}
{"smiles": "Cc1cc(C(C)(C)C)cc(C)c1CC1=NCCN1", "outcome": "inactive"}
{"smiles": "Clc1ccc2c(c1)C(N1CCNCC1)=Nc1ccccc1O2", "outcome": "inactive"}
{"smiles": "CN(C)C(=O)C(CCN1CCC(O)(c2ccc(Cl)cc2)CC1)(c1ccccc1)c1ccccc1", "outcome": "inactive"}
{"smiles": "Clc1ccc(C(c2ccccc2Cl)C(Cl)Cl)cc1", "note": "(stereo not given)", "outcome": "inactive"}
{"smiles": "CN(Cc1cnc2nc(N)nc(N)c2n1)c1ccc(C(=O)N[C@@H](CCC(=O)O)C(=O)O)cc1", "outcome": "inactive"}
{"smiles": "NS(=O)(=O)c1cc2c(cc1Cl)NCNS2(=O)=O", "outcome": "inactive"}
{"smiles": "COc1cc2c(c(OC)c1OC)-c1ccc(OC)c(=O)cc1[C@@H](NC(C)=O)CC2", "outcome": "inactive"}
{"smiles": "CCCCc1oc2ccccc2c1C(=O)c1cc(I)c(OCCN(CC)CC)c(I)c1", "outcome": "inactive"}
{"smiles": "O=C(c1ccc(F)cc1)C1CCN(CCn2c(=O)[nH]c3ccccc3c2=O)CC1", "outcome": "inactive"}
{"smiles": "CCOC(=O)c1ncn2c1CN(C)C(=O)c1cc(F)ccc1-2", "outcome": "inactive"}
{"smiles": "CN(C)CCCN1c2ccccc2CCc2ccc(Cl)cc21", "outcome": "inactive"}
{"smiles": "Cc1ccc(C(=O)Nc2ccc(S(=O)(=O)O)c3cc(S(=O)(=O)O)cc(S(=O)(=O)O)c23)cc1NC(=O)c1cccc(NC(=O)Nc2cccc(C(=O)Nc3cc(C(=O)Nc4ccc(S(=O)(=O)O)c5cc(S(=O)(=O)O)cc(S(=O)(=O)O)c45)ccc3C)c2)c1", "outcome": "inactive"}
{"smiles": "CCOC(=O)C(C)(C)Oc1ccc(Cl)cc1", "outcome": "inactive"}
{"smiles": "CCC1(c2ccccc2)C(=O)NCNC1=O", "outcome": "inactive"}
{"smiles": "CN1CCC(=C2c3ccccc3CC(=O)c3sccc32)CC1", "outcome": "inactive"}
{"smiles": "Nc1c2c(nc3ccccc13)CCCC2", "outcome": "inactive"}
{"smiles": "O=C(Nc1ccc([N+](=O)[O-])cc1Cl)c1cc(Cl)ccc1O", "outcome": "inactive"}
{"smiles": "NC12CC3CC(CC(C3)C1)C2", "outcome": "inactive"}
